These results are taken from PubChem BioAssay (NCI).

About 79,000 compounds went through this panel and 15% of them were active in at least one assay; those are over-represented in the sample as a whole. Values without a mark were called inactive. The source made the active and inactive calls. Rule as the data show it: active = growth inhibition above about 70%; inactive = the rest.

Assay [1] can be described thus: NCI Yeast Anticancer Drug Screen. Data for the rad50 strain (AID 155).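 Also: 0% = growth of vehicle-only cultures of the same strain.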 The conditions noted are these: S. cerevisiae rad50 strain growth inhibition; at 50.0 µM; stronger effect = higher value. The method in brief:
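DNA repair mutant yeast, compound exposure, growth read-out; inhibition is taken relative to vehicle.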

Assay [2] can be described thus: NCI Yeast Anticancer Drug Screen. Data for the mec2-1 strain (AID 157). Conditions: S. cerevisiae mec2-1 strain, at 50.0 µM, stronger effect = higher value. The essentials: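 Readout is yeast growth inhibition, normalised to vehicle-treated controls, in the mec2-1 strain exposed to compound.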
A short description of assay [3]: NCI Yeast Anticancer Drug Screen. Data for the sgs1 mgt1 strain (AID 161).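 Also: 0% = growth of cultures given vehicle only.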 The conditions noted are these: S. cerevisiae sgs1 mgt1 strain, at 50.0 µM, stronger effect = higher value. The essentials: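 This yeast growth screen uses a strain with defined DNA-repair lesions; compound-treated growth is compared with vehicle-treated growth.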
A short description of assay [4]: NCI Yeast Anticancer Drug Screen. Data for the cln2 rad14 strain (AID 165).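 Also: 0% = growth equal to vehicle treated cultures.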 The conditions noted are these: S. cerevisiae cln2 rad14 strain, at 50.0 µM, stronger effect = higher value. The method in brief:
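Relative to vehicle controls, growth inhibition of compound-treated cln2 rad14 yeast was recorded.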

A short description of assay [5]: NCI Yeast Anticancer Drug Screen. Data for the bub3 strain (AID 167). The conditions noted are these: S. cerevisiae bub3 mutant strain, at 50.0 µM, stronger effect = higher value. The essentials: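 In this screen, a yeast mutant lacking normal mitotic checkpoint function is challenged with compound. Relative growth versus vehicle gives the inhibition value.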
Assay [6] can be described thus: NCI Yeast Anticancer Drug Screen. Data for the mlh1 rad18 strain (AID 175). Conditions: S. cerevisiae mlh1 rad18 strain growth inhibition; at 50.0 µM; stronger effect = higher value. The method in brief: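 Test agents were incubated with a yeast strain of defined genotype (DNA damage repair defect). Inhibition of growth was derived by comparison with vehicle-exposed cultures.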

As to `CCCC(C)SP(=S)(SC(C)CCC)SC(C)CCC` (stereo not given), the growth inhibition was 4.1% in assay [1]; -11.3% in assay [2]; -1.9% in assay [3]; -43.3% in assay [4]; 2.85% in assay [5]; 19.6% in assay [6].
Regarding `CC(=O)Oc1cccc(C#N)c1`, the growth inhibition is -3.1% in assay [1]; 1.25% in assay [2]; 1.7% in assay [3]; -24.8% in assay [4]; 6.65% in assay [5]; 5.05% in assay [6].
For `N#CC1=C(C#N)C(=O)C(Cl)=C(Cl)C1=O`, the growth inhibition is 14.9% in assay [1]; 24.9% in assay [2]; 16.9% in assay [3]; 8.7% in assay [4]; 16.6% in assay [5]; 29.2% in assay [6].
Consider `Nc1ccc2c(c1)Cc1cc(N)ccc1-2`, for which the growth inhibition in assay [1] was 60.2%; in assay [2], 15.3%; in assay [3], 57%; in assay [4] it was -3.75%; in assay [5], 37%; in assay [6], 12.1%.
Turning to `CC(=O)[O][Hg][c]1cc[c]([Hg])s1`, the growth inhibition was 99.5% (active) in assay [1]; 99.3% (active) in assay [2]; 99.5% (active) in assay [3]; 99.3% (active) in assay [4]; 99% (active) in assay [5]; 99.2% (active) in assay [6].
With `C/C=C1/CN2C3C[C@H]1C(CO)(C(=O)OC)[C@H]2Cc1c3n(C)c2ccccc12` (stereo not given in full), the growth inhibition in assay [1] was -1.2%; in assay [2] it was -4.35%; in assay [3] it was 16.7%; in assay [4], -0.1%; in assay [5], 7%; in assay [6] it was -8.9%.
For the compound `Cc1ccc(S(=O)(=O)Nc2cc(C)cc(CCN)c2C)cc1`, the growth inhibition was 17.1% in assay [1]; -11.6% in assay [2]; -14.6% in assay [3]; 4.75% in assay [4]; 5.5% in assay [5]; -10.1% in assay [6].
Regarding `C=CCCCCCCCCC(=O)Nc1ccc(Cl)cc1C(=O)c1ccccc1`, the growth inhibition in assay [1] is -2.3%; in assay [2] it was 0%; in assay [3], 4.3%; in assay [4] it was 28.2%; in assay [5], -7.95%; in assay [6], 13.8%.
As for `c1cc(C2O[C@H]3CCCN3[C@@H]2c2ccncc2)ccn1` (stereo not given in full), the growth inhibition is -30.6% in assay [1]; -17.9% in assay [2]; 1.15% in assay [3]; 2.85% in assay [4]; -14.8% in assay [5]; -25.4% in assay [6].
Turning to `CNC(=O)Oc1cccc(N)c1`, the growth inhibition is 5.35% in assay [1]; -1.1% in assay [2]; 5.85% in assay [3]; 7.3% in assay [4]; -22.1% in assay [5]; -0.05% in assay [6].
`CC1=CC23C(COC(=O)C24CO4)C(C(=O)O)=CC3C1C` (stereo not given): the growth inhibition was -22.8% in assay [1]; -19.7% in assay [2]; -13.3% in assay [3]; 27% in assay [4]; -8.95% in assay [5]; -5.7% in assay [6].
For the compound `O=C1C(F)=C(F)C(=O)C(F)=C1F`, the growth inhibition in assay [1] is 16.2%; in assay [2] it was -4.75%; in assay [3], 8.35%; in assay [4], -2.85%; in assay [5], 21.5%; in assay [6] it was -1.7%.
In the case of `CCOC(=O)COc1cc(Cl)c(S(=O)(=O)F)cc1Cl`, the growth inhibition is 98.8% (active) in assay [1]; 92.3% (active) in assay [2]; 97.3% (active) in assay [3]; 93.1% (active) in assay [4]; 98.3% (active) in assay [5]; 98% (active) in assay [6].
Turning to `Cc1cc(S(=O)(=O)F)ccc1NC(=O)/C=C/c1ccc([N+](=O)[O-])cc1`, the growth inhibition is 8.95% in assay [1]; 4% in assay [2]; 0.75% in assay [3]; 0.55% in assay [4]; 21.4% in assay [5]; -8.15% in assay [6].
On to `CCN1CCc2cc(OC)c(OC)cc2C1`, for which the growth inhibition in assay [1] is 0.15%; in assay [2] it was 4.7%; in assay [3], 6.45%; in assay [4] it was -25.9%; in assay [5], -0.6%; in assay [6], 3.5%.
Consider `COC12C(COC(N)=O)C3=C(C(=O)C(C)=C(N4CC4)C3=O)N1CC1NC12` (stereo not given), for which the growth inhibition was 87.7% (active) in assay [1]; 90.3% (active) in assay [2]; 90.9% (active) in assay [3]; 86.3% (active) in assay [4]; 88.8% (active) in assay [5]; 87.2% (active) in assay [6].
In the case of `N.N.N.N.N.N.O=N[O-].[Br-].[Co+3].[Co+3].[OH3+].[OH3+]`, the growth inhibition in assay [1] is 7.15%; in assay [2], 9.25%; in assay [3], -15.4%; in assay [4], 15.9%; in assay [5], 6.25%; in assay [6], -7.9%.
Regarding `Cc1cccc(CCF)c1`, the growth inhibition is -8.4% in assay [1]; 8.5% in assay [2]; 1.25% in assay [3]; -3.8% in assay [4]; -0.15% in assay [5]; -4.75% in assay [6].
With `O=C(c1ccc(Cl)cc1)N1CCOCC1`, the growth inhibition in assay [1] is -4.45%; in assay [2], -15.2%; in assay [3], -7.6%; in assay [4], -29.4%; in assay [5] it was -53%; in assay [6], -7.95%.
For the compound `[Cl][Hg][Cl].c1ccc(N=P(c2ccccc2)(c2ccccc2)c2ccccc2)cc1`, the growth inhibition was 99.7% (active) in assay [1]; 99.8% (active) in assay [2]; 99.8% (active) in assay [3]; 99.5% (active) in assay [4]; 99.3% (active) in assay [5]; 99.6% (active) in assay [6].
